In paper PMC12431657, “Discovery and mechanistic insights of dibenzoylmethane as a broad spectrum inhibitor of coronavirus” (PLOS Pathogens, 2025):
Read-outs that look alike come from different tables or passages of the source. The campaign covered roughly 3,300 compounds. About 60 (2%) showed an effect of 50% or more. What follows is part of a selection rich in strong results, with near analogues and random picks from the rest.

Tested on: HCoV-OC43
Design: species or system RD; HTS, protection from HCoV-OC43 induced cell death, luminescent cell viability (CellCounting-Lite 2.0), inhibition rate
Details: 24 h post infection, 1 h compound pre-incubation, 10 µM, inhibitor

| SMILES | OC43 Inhibition rate [%] | OC43 Inhibition rate (OC43 Inhibition rate, 24 h) [%] |
| --- | --- | --- |
| C[S+]([O-])CCCC/C(=N\OS(=O)(=O)O)S[C@@H]1O[C@H](CO)[C@@H](O)[C@H](O)[C@H]1O (stereo partly drawn) [Glucoraphanin] | -2.3 | – |
| CC(C)=CCC[C@](C)(O)[C@H]1CC[C@]2(C)[C@@H]1[C@H](O)C[C@@H]1[C@@]3(C)CC[C@H](O)C(C)(C)[C@@H]3[C@@H](O[C@@H]3O[C@H](CO)[C@@H](O)[C@H](O)[C@H]3O[C@@H]3OC[C@@H](O)[C@H](O)[C@H]3O)C[C@]12C [Notoginsenoside R2] | 0.5 | – |
| CSSSC [Dimethyl trisulfide] | -0.3 | – |
| COc1ccc2cc3[n+](cc2c1O)CCc1cc2c(cc1-3)OCO2 [Berberrubine (chloride)] | -0.4 | – |
| CC1(C)O[C@H]1COc1c2ccoc2cc2oc(=O)ccc12 [Oxypeucedanin] | 0.5 | – |
| C[C@@H]1O[C@@H](O[C@@H]2C(=O)c3c(O)cc(O)cc3O[C@@H]2c2ccc(O)c(O)c2)[C@H](O)[C@H](O)[C@H]1O [Isoastilbin] | 4.2 | – |
| C/C=C/C[C@@H](C)[C@@H](O)[C@H]1C(=O)N[C@@H](C(C)C)C(=O)N(C)CC(=O)N(C)[C@@H](CC(C)C)C(=O)N[C@@H](C(C)C)C(=O)N(C)[C@@H](CC(C)C)C(=O)N[C@@H](C)C(=O)N[C@H](C)C(=O)N(C)[C@@H](CC(C)C)C(=O)N(C)[C@@H](CC(C)C)C(=O)N(C)[C@@H](C(C)C)C(=O)N1C [Cyclosporin D] | 68 | – |
| O=C1O[C@H]([C@@H](O)CO)C(O)=C1OP(=O)(O)O [L-Ascorbic acid 2-phosphate (trisodium)] | 9.8 | – |
| CCCCCCCCCCCCCCCCCCC(=O)O [Nonadecanoic acid] | -0.5 | – |
| CC(C)=CCC1=C(O)C(=O)c2ccccc2C1=O [Lapachol] | 27.9 | – |
| COC(=O)C1=C(O)c2ccccc2C(=O)[C@]1(CC=C(C)C)C1=CC(=O)c2ccccc2C1=O [Rubipodanone A] | 58.8 | – |
| CC(C)=CCC1=CC(=O)c2ccccc2C1=O [Deoxylapachol] | 3.8 | – |
| Nc1ncnc2c1ncn2[C@@H]1O[C@H](COP(=O)(O)O)[C@@H](O)[C@H]1O [Adenosine monophosphate] | – | 0 |
| C1CCN2C[C@H]3C[C@H](CN4CCCC[C@@H]34)[C@H]2C1 [(+)-Sparteine] | – | 6 |
| C=C(C)[C@H](CC=C(C)C)Cc1c(O)cc(OC)c2c1O[C@H](c1ccc(O)cc1OC)CC2=O [(2S)-2'-Methoxykurarinone] | 98.5 | – |
| C=C(C)[C@H](CC=C(C)C)Cc1c(O)cc(O)c2c1O[C@H](c1ccc(O)cc1O)CC2=O [sophoraflavanone G] | 39.8 | – |
| C=C(C)[C@H](CC=C(C)C)Cc1c(O)cc(OC)c2c1O[C@H](c1ccc(O)cc1O)CC2=O [Kurarinone] | 0 | – |
| CC1(C)CC[C@]2(C(=O)O[C@@H]3O[C@H](CO)[C@@H](O)[C@H](O)[C@H]3O)CC[C@]3(C)C(=CC[C@@H]4[C@@]5(C)CC[C@H](O[C@@H]6O[C@H](C(=O)O)[C@@H](O)[C@H](O)[C@H]6O[C@H]6OC[C@@H](O)[C@H](O)[C@H]6O)C(C)(C)[C@@H]5CC[C@]43C)[C@@H]2C1 [Pseudoginsenoside RT1] | 0.7 | – |
| O=c1c2cc(O[C@@H]3O[C@H](CO)[C@@H](O)[C@H](O)[C@H]3O)c(O)cc2oc2cc(O)c([C@@H]3O[C@H](CO)[C@@H](O)[C@H](O)[C@H]3O)c(O)c12 [Neomangiferin] | 3 | – |
| COC[C@@H](Cc1ccc(OC)c(OC)c1)[C@@H](COC)Cc1ccc(OC)c(OC)c1 [Phyllanthin] | 0.2 | – |
| CC1=C[C@]23C(=O)[C@@H](C=C4COC(C)(C)O[C@H]4C2(O)[C@H]1O)[C@H]1[C@@H](C[C@H]3C)C1(C)C (stereo partly drawn) [Ingenol-5,20-acetonide] | -2.5 | – |
| C/C=C(/C)C(=O)O[C@H]1C(C)=C[C@]23C(=O)[C@@H](C=C4COC(C)(C)O[C@H]4[C@]12O)[C@H]1[C@@H](C[C@H]3C)C1(C)C [Ingenol-5,20-acetonide-3-O-angelate] | 69.8 | – |
| C/C=C(/C)C(=O)O[C@H]1C(C)=C[C@]23C(=O)[C@@H](C=C(CO)[C@@H](O)[C@]12O)[C@H]1[C@@H](C[C@H]3C)C1(C)C [Ingenol Mebutate] | 1.1 | – |
| Cc1cc(=O)c2c(O)c3c(cc2o1)OC(C)(C)[C@@H](O[C@@H]1O[C@H](CO)[C@@H](O)[C@H](O)[C@H]1O)C3 [Sec-O-Glucosylhamaudol] | -0.4 | – |
